Molecules are shown by their SMILES.

This experiment in a line: compound binding in COS7 lysate, probe aLAP1, primary screen, cell lysate, small-molecule microarray (AID 1124).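 Also: lysate comes from COS7 cells expressing LAP1 and is applied at 0.3 µg/mL; score merges spot fluorescence near 667 nm with signal-to-noise over triplicate slides.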 The following applies: probe aLAP1, fluorescence, higher = more signal.
`O=[N+]([O-])c1ccc(C[n+]2ccc3ccc(O)cc3c2)o1` yielded a composite z-score of 0.98. In the case of `O=C1O[C@@H](c2ccccc2)[C@@H](c2ccccc2)N2[C@@H](c3ccccc3OCCO)[C@]3(C(=O)Nc4ccc(C#CC5=CCCCC5)cc43)[C@@H](C(=O)O)[C@H]12` it was 0.659; in that of `CCC#CCN(Cc1ccccc1Br)[C@H](/C=C/c1ccccc1)[C@@H](O)Cc1ccccc1`, 0.162; in that of `COCCOC(=O)N1C(=O)[C@@]2(c3cc(C#CC4(O)CCCCCC4)ccc31)[C@H](C(=O)N1CCCCCCC1)[C@H]1C(=O)O[C@H](c3ccccc3)[C@H](c3ccccc3)N1[C@@H]2c1ccc(O)cc1`, -0.139. For `C[N+](C)(C)CCCCNC(=O)[C@@H]1C[C@@H]2C(=O)N3CCC[C@H]3C(=O)N2[C@@H]1c1cccc(OCCO)c1`, the composite z-score was 0.248.

Consider `C=CCN1C(=O)[C@]2(O[C@H](CCn3cc(CCO)nn3)[C@@H]([Si](C)(C)c3ccc(OC)cc3)[C@@H]2C)c2cc(NC(=O)c3ccc(OC)cc3)ccc21`, for which the composite z-score was -0.0812. On to `CO[C@H]1COC(=O)[C@@H](Cc2ccccc2)NC(=O)[C@@H](C)COC(=O)CC=C[C@@H]1C`, for which the composite z-score was -0.422. In the case of `O=C1C2C=CC(C(O)c3ccccc3)N(n3cnnc3)C2C(=O)N1Cc1ccccc1` (configuration not stated) it was -0.333; in that of `C=C(COC)/C(=C/C[C@@H](OC(=O)c1ccncc1)c1ccc(OCCO)cc1)c1cc(C(=O)OC)ccc1OC`, 0.482. Consider `O=C1C[C@@](C(=O)NCCN2CCOCC2)(c2ccc([N+](=O)[O-])cc2)[C@@H](c2ccc(CO)cc2)N1C1CCCCC1`, for which the composite z-score was 0.596. Under `COc1ccc(NN2C(C(O)c3cc(OC)c(OC)c(OC)c3)C=CC3C(=O)N(C4CCCCC4)C(=O)C32)cc1` (configuration not stated) stands 0.754. `C=C(C)[C@@H]1CC=C(C(O)C2C=CC3C(=O)NC(=O)C3N2Nc2ccccn2)CC1` (some centres not stated) yielded a composite z-score of 0.759.

Take `O=C1OCCC/C=C\[C@H]2OC34C=CCN(CCN5CCOCC5)C(=O)[C@H]3N(CCCCCO)C(=O)[C@@H]4C12` (some centres not stated): the composite z-score was -0.401. With `NC(=O)NCC#Cc1ccc2c(c1)[C@]1(C(=O)N2)[C@H](C(N)=O)[C@H]2C(=O)O[C@H](c3ccccc3)[C@H](c3ccccc3)N2[C@@H]1c1ccccc1OCCO`, the composite z-score worked out at 0.519. With `COc1ccc([Si](C)(C)[C@H]2[C@H](CCO)O[C@@]3(C(=O)N(Cc4ccccc4)c4ccc(N5C(=O)c6cccc7cccc5c67)cc43)[C@@H]2C)cc1`, the composite z-score is 1.06. Regarding `CN(C)c1ccc(C(O)C2C=CC3C(=O)NC(=O)C3N2Nc2ccc(Cl)cc2Cl)cc1` (configuration not stated), the composite z-score is 0.305.

`COC(=O)C(CC#Cc1ccc2c(c1)[C@]1(C(=O)N2)[C@H](C(=O)N2CCCCCCC2)[C@H]2C(=O)O[C@H](c3ccccc3)[C@H](c3ccccc3)N2[C@@H]1c1ccc(O)cc1)C(=O)OC` gave a composite z-score of 0.39.

Compound `C=CCNC(=O)[C@@H]1[C@H]2C(=O)O[C@H](c3ccccc3)[C@H](c3ccccc3)N2[C@H](c2ccc(OCCO)cc2)[C@@]12C(=O)N(C(=O)OCCOC)c1ccc(C#CC3(O)CCCCCC3)cc12` returned a composite z-score of 0.568. For the compound `CC(C)[Si]1(C(C)C)O[C@@H](c2ccccc2)c2cc(C3CC3)nc(-c3ccc(Oc4ccccc4)cc3)c21`, the composite z-score was -0.0034. Regarding `[N-]=[N+]=NCc1ccccc1C[C@]1(C(=O)N2CCCCC2)N=C(c2ccc(OCCCO)cc2)O[C@H]1c1ccccc1CN=[N+]=[N-]`, the composite z-score turned out to be 0.796. Consider `Cc1ccc(N2C(=O)c3ccccc3[C@@H](C(=O)NCC(F)(F)F)[C@@H]2c2ccc(CO)cc2)nc1`, for which the composite z-score is -0.415. In the case of `CC(C)N1CC=CC23O[C@@H]4/C=C\CCCOC(=O)C4[C@H]2C(=O)N(CCO)[C@@H]3C1=O` (some centres not stated) it was 1.43. `O=C(NCC(F)(F)F)[C@@H]1c2ccccc2C(=O)N(Cc2ccccc2Cl)[C@H]1c1ccc(CO)cc1` returned a composite z-score of 1.03.

`C=CCNC(=O)[C@H]1[C@@H]2C(=O)O[C@@H](c3ccccc3)[C@@H](c3ccccc3)N2[C@@H](c2ccccc2OCCO)[C@]12C(=O)N(C(=O)OCCOC)c1ccc(C#CCC(C(=O)OC)C(=O)OC)cc12`: the composite z-score was 0.689. As to `C[C@@H]1C=CCC(=O)OC[C@H]2O[C@@H](C=C[C@@H]2O)[C@H](C)C=CCC(=O)OC[C@H]2O[C@H]1C=C[C@@H]2O`, the composite z-score is -0.725.

In the case of `Cc1ccc(S[C@]2(C(=O)NCCN3CCOCC3)CC(=O)N(C3Cc4ccccc4C3)[C@@H]2c2ccc(CO)cc2I)cc1`, the composite z-score turned out to be 0.39. Under `CC(C)CNC(=O)[C@@]1(C)c2ccccc2C(=O)N(Cc2ccc(OC(F)(F)F)cc2)[C@H]1c1ccc(CO)cc1` stands 0.559.
